hNpr1 antagonist: blocks ANP-stimulated signaling of human Npr1 receptor; P16066; HEK293 hNpr1 GloSensor cGMP, ANP-stimulated luminescence; Potency, µM (titrated, usually from 46.3 µM), for the others: top-dose activity change, negative = inhibition, usual class: inhibitors; 76,000 compounds, 1.6% hits; calls by dose curve; also: nearly all actives have a fitted effect of over 60% in size
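Compound pre-incubated 30 min at room temperature on GloSensor-loaded HEK293 cells stably carrying hNpr1 and the pGS-40F cGMP biosensor. Stimulation uses hNppA at 0.1 nM final; luminescence is taken at baseline and 20 min post-agonist.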
GPT2 inh: inhibitors of human GPT2 alanine aminotransferase; Q8TD30; Recombinant GPT2, coupled pyruvate oxidase/HRP Amplex Red fluorescence; Potency, µM (titrated, usually from 57.7 µM), inactives show at the top dose activity change, negative = inhibition, actives largely listed as inhibitors; 100,000 compounds, 0.25% hits; AID 1671188; also: nearly all actives have a fitted effect of over 60% in size
Target sequence (Q8TD30 whole entry, looked up): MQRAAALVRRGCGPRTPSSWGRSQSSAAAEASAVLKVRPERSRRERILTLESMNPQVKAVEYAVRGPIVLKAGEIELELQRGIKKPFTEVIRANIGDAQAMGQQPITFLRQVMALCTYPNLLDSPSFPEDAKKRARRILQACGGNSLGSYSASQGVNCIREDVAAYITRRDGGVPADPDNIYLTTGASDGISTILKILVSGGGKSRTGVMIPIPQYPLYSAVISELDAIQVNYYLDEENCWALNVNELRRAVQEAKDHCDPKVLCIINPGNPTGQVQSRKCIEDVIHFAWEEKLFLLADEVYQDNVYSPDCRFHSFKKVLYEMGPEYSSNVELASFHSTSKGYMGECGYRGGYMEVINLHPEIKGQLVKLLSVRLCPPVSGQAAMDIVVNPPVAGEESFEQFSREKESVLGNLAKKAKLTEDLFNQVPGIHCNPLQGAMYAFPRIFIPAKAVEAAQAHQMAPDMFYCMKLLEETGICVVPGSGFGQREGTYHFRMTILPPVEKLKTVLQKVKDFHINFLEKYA
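Fluorescence read-out: pyruvate from GPT2 turnover coupled to pyruvate oxidase, HRP and Amplex Red (0.2mM ThPP, 0.2U/mL PO and HRP, 50uM Amplex final). Substrates 250uM a-KG, 2mM L-alanine; enzyme 10ng/uL; 30 min RT.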
HEK293 tox: HEK 293 cell cytotoxicity. HEK 293 viability, ATP luminescence (CellTiter-Glo), 48-72 h. 94,000 compounds, 6.6% hits. Potency, µM (highest dose often 115 µM), for inactives: at the highest dose activity change, negative = cytotoxicity, usual class: inhibitors; also: nearly all actives have a fitted effect of over 60% in size
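Viability of HEK 293 cells, plated at 250 cells/well, was judged by cellular ATP after compound treatment for 48 or 72 hr. Luminescence was imaged 10 min after CellTiter-Glo addition at room temperature.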
3T3 cytotox: kills NIH 3T3 cells; NIH 3T3 viability, CellTiter-Glo ATP luminescence, 48-72 h; Potency, µM (titrated, usually from 96.7 µM), inactives show at the top dose activity change, negative = cytotoxicity, most hits filed as inhibitors; 94,000 compounds, 4.3% hits; also: nearly all actives have a fitted effect of over 55% in size
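Luminescent ATP readout (CellTiter-Glo, 10 min RT) after 48 or 72 hr compound exposure of NIH 3T3 cells seeded at 400 cells/well in 1536-well format; quantitative HTS.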
Luciferase inh: blocks purified firefly luciferase enzyme activity; 76,000 compounds, 2.5% hits; Potency, µM (doses to about 115 µM), usual class: inhibitors; AID 1347043; purified P. pyralis luciferase, luminescence, biochemical; also: nearly all actives have a fitted effect of over 65% in size
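Purified P. pyralis luciferase (10nM final) in 50mM Tris acetate pH 7.5, 10mM Mg acetate, 0.01% Tween-20, 0.05% BSA with 10uM D-luciferin and 10uM ATP. Compounds titrated qHTS. Luminescence imaged on CCD.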
* = called active by the depositor; i = inactive; ? = inconclusive; · = no result shown; [ ] = dose if it differs, or a comment. Shown are actives, neighbours in structure and some others; about 10% of the full set was active somewhere. Unless noted, calls follow the shape of the dose curve; as a rule, active = well fitted curve in the direction sought with a large enough effect; inconclusive = small, poorly fitted or top-dose-only effect, or another doubt; inactive = no such curve, though single readings can be large; an effect the other way counts as inactive or inconclusive. % is scaled to controls: 0 for no effect and ±100 for the full control effect; potency is read from the fitted curve at half-maximal effect.

SMILES | hNpr1 antagonist | GPT2 inh | HEK293 tox | 3T3 cytotox | Luciferase inh
COc1ccccc1NC(=O)N1CCCC(Cn2c(C)nc3cccnc32)C1 (centres undefined) | 3% | -5% | 3% | i | i
COc1ccccc1-c1ccc(C(=O)N2CCC(NC(=O)c3cccc(Cl)c3)CC2)cc1 | · | i | ? | ? | ·
O=C(C1CCCN1C(=O)c1ccc(F)cc1)N1CCC(N2Cc3ccccc3C2=O)CC1 (centres undefined) | · | i | -2% | 2% | ·
CN(Cc1ccccc1C(F)(F)F)C(=O)c1cccc(Cl)c1 | 0%[70.6 µM] | i | 89µM* | ? | i
COc1cccc(-c2cc(C(=O)N3CCC(C#N)CC3)c3cnn(C)c3n2)c1 | · | · | -21% | -23% | ·
Cc1nn2c(c1-c1cccnc1N1CCOCC1)N(C(=O)COc1ccccc1)CCC2 | 2%[70.6 µM] | -5%[88.5 µM] | 1%[172 µM] | 100µM* | i
CCN1CCCC2(Cc3ccccc3CN(C(C)=O)C2)C1 (centres undefined) | · | 0%[88.5 µM] | -3%[172 µM] | i | ·
O=C1NC2(CCN(Cc3ccsc3)C2)Oc2ccccc21 (centres undefined) | 15%[70.6 µM] | i | -29%[172 µM] | -27%[138 µM] | i
CC#CCn1cc2c3c(cccc31)[C@H](CC(C)C)N[C@H](C(=O)NC(C)C)C2 | -2%[70.6 µM] | -6%[88.5 µM] | 50µM* | 71µM* | i
O=C1CN(C(=O)c2csc3nc(-c4ccc(C(F)(F)F)cc4)cn23)CCCN1 | ? | -4% | 45µM* | ? | 7.9µM*
COc1cccc(CNC(=O)C23CCC=C2N(C2CCCC2)C(=O)CC3)c1OC (centres undefined) | · | i | ? | -19% | ·
COc1ccc(CNC(=O)C[C@@H]2C[C@@H](C(C)C)[C@H](CNC(C)=O)C=C2C)cc1 | -4%[70.6 µM] | 0%[88.5 µM] | ? | 100µM* | i
CC(C)c1nc(-c2ccc(OC3CCN(C(=O)c4ccccc4F)C3)cc2)no1 (centres undefined) | · | -20% | ? | ? | ·
O=C1[C@H]2CN(Cc3ccc(F)c(Cl)c3)C[C@H]2C(=O)N1Cc1ccc2c(c1)OCO2 | -18% | -2% | 35µM* | ? | i
CC1=C[C@@H](CNC(=O)C2CCCCC2)[C@H](C(C)C)C[C@H]1Cc1nc2c(C)cccc2[nH]1 | -19%[70.6 µM] | -14%[88.5 µM] | ? | 25µM* | i
O=C(C1CCC1)N1CCC2(CC1)CC(Cc1nc(-c3cnccn3)no1)CCO2 (centres undefined) | · | -9% | ? | ? | ·
OC1(c2csc(CN3CCc4ccccc4C3)n2)CCN(C2CCC2)CC1 | 4%[70.6 µM] | -36%[88.5 µM] | 71µM* | 100µM* | i
O=C1NCCCCCCN(S(=O)(=O)c2cccnc2)[C@H]2C[C@H](c3nc(-c4cccnc4)no3)C[C@@H]12 | 0% | ? | ? | -19% | i
O=C(NCc1ccccn1)C1c2ccccc2C(=O)N(C2CCCCC2)C12CCCCC2 (centres undefined) | -1% | -6% | 25µM* | ? | i
O=C(c1cn[nH]c1-c1ccc(F)cc1)N1CCC(OCCOc2ccccc2)CC1 | · | 4% | 50µM* | ? | ·
COc1cccc(-c2cn3cc(C(=O)NCCCc4ccccc4)nc3s2)c1 | · | -49% | ? | 35µM* | ·
COc1ccc(CCN2Cc3cc(NC(=O)c4ccc(OC)cc4)ccc3OC(C)C2=O)cc1 (centres undefined) | 1% | i | 89µM* | -28% | i
CC(C)NC(=O)c1nc(-c2ccc(Cl)cc2Cl)c2ccccn12 | · | i | ? | ? | ·
COC(=O)c1sccc1NC(=O)N1CCCC1c1noc(COc2ccc(F)cc2)n1 (centres undefined) | 0% | -7% | ? | ? | i
CC(=O)N1CCc2nn(CC(=O)Nc3ccc(F)cc3C)c(=O)cc2C1 | 0% | i | 12% | i | i
SMILES | hNpr1 antagonist | GPT2 inh | HEK293 tox | 3T3 cytotox | Luciferase inh
CC1=C[C@@H](CNC(=O)c2ccco2)[C@H](C(C)C)C[C@H]1CC(=O)N(C)Cc1ccccc1 | 1%[70.6 µM] | i | ? | 100µM* | i
CN1CCN(c2ccc3ncc(Nc4ccc(OC(F)(F)F)cc4)n3n2)CC1 | -20%[70.6 µM] | ? | 50µM* | 35µM* | i
COc1cc2ncnc(Nc3cccc(I)c3)c2cc1OC | · | i | · | · | ·
COC(=O)N1CCC(C(=O)N2CCC(c3nc4ncccc4[nH]3)CC2)CC1 | · | i | i | i | ·
O=S(=O)(c1ccc(F)cc1)N1CCC(OC2CCN(Cc3ccccc3)CC2)CC1 | 0% | i | ? | ? | i
CNC(=O)[C@@H]1C[C@H](Oc2cccnc2)CN1C(=O)c1noc(C)c1Cc1c(C)noc1C | · | -8% | i | -9% | ·
NC(=O)c1cccc2[nH]c([C@H]3CCN(Cc4cccc(Cl)c4)C3)nc12 | ? | i | 56µM* | ? | i
Cc1nn2c(c1-c1ccccc1OCc1ccccc1)N(Cc1ccccc1O)CCC2 | ? | -2%[88.5 µM] | ? | ? | i
CC(=O)Nc1cccc(-c2cc(-c3ccncc3)c3cncn3c2)c1 | -7%[70.6 µM] | 5%[88.5 µM] | ? | ? | i
COC(=O)c1cccc2nc([C@H]3CCN(Cc4ccccc4C)C3)oc12 | 4%[70.6 µM] | 5%[88.5 µM] | 89µM* | ? | i
O=C1N(CCCCOc2ccccc2)c2ccccc2NC12CCNCC2 | -17% | ? | 20µM* | ? | i
C#CCNC(=O)c1cn2cc(-c3ccc(C(F)(F)F)cc3)sc2n1 | · | i | ? | ? | ·
O=C(CC1CCCN(c2cnn(CC3CC3)c(=O)c2)C1)N1CCN(c2ccccc2)CC1 (centres undefined) | ? | -14% | 50µM* | ? | i
O=C(Nc1ccccc1)N1CCN(C(=O)c2nc3cccnc3n(Cc3ccccc3)c2=O)CC1 | · | 5% | -12% | ? | ·
CC(=O)NCc1nnc2n1C(C(=O)NCc1cccc(C(F)(F)F)c1)CC2 (centres undefined) | · | -2% | i | 3% | ·
Cn1c(CN2C[C@H](O)C[C@H]2c2nc(-c3ccc(OC(F)(F)F)cc3)no2)nc2ccccc21 | -7% | -25% | ? | -27% | 40µM*

Compound activity deposited in PubChem BioAssay by National Center for Advancing Translational Sciences (NCATS).
